L3MBTL1 block – inhibitors of human L3MBTL1 | Potency, µM (series often up to 57.1 µM), hits mostly inhibitors | AlphaScreen L3MBTL1–H3K9me1 peptide binding | 0.66% of 230,000 active | AID 485360; further: nearly all actives have a fitted effect of over 60% in size
Target sequence (Q9Y468 whole entry, looked up): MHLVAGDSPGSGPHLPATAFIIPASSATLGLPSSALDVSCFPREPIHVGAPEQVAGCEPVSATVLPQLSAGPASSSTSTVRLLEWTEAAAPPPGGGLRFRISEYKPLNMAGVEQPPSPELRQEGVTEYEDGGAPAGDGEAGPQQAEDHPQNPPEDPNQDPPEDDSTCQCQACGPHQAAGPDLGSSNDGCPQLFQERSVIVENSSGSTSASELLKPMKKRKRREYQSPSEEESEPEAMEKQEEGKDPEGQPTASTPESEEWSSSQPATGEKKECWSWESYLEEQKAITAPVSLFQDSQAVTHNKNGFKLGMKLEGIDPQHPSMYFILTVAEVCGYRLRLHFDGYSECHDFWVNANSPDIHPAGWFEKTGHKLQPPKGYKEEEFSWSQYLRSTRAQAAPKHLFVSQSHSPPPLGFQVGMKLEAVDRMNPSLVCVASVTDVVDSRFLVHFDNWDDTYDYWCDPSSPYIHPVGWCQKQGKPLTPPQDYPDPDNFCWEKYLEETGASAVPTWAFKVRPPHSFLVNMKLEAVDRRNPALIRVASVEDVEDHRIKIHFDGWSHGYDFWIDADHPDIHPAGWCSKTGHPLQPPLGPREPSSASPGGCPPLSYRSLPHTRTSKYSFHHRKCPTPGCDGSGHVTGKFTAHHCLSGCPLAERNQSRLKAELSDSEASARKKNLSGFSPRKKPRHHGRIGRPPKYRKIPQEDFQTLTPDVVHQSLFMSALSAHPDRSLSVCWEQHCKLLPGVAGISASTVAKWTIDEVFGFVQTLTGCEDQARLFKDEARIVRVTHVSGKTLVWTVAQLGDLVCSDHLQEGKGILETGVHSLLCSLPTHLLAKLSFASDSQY
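AlphaScreen proximity signal between nickel-chelate acceptor and streptavidin donor beads (final 10 ug/mL) reports binding of 50 nM L3MBTL1 to 75 nM biotin-H3 K9me1 peptide; complex incubated with compounds 30 min at room temperature; cefsulodin titration as control.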
HP1b chromo inh – inhibitors of HP1-beta chromodomain binding to methylated histone tails; Potency, µM (top dose mostly 114 µM), hits mostly inhibitors; P83916; AlphaScreen HP1-beta / biotin-H3K9me3 peptide binding; 0.56% of 390,000 active; further: nearly all actives have a fitted effect of over 70% in size
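HP1-beta protein (50 nM final) preincubated 30 min at room temperature with biotinylated H3(1-18)K9me3 peptide (50 nM) in PBS pH 7.4, 0.01% Tween-20, then compound added for 30 min. AlphaScreen streptavidin donor/nickel chelate acceptor beads (10 ug/mL final), 30 min dark, luminescence read.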
JMJD2A Tudor inh – JMJD2A Tudor domain (human) inhibition. Potency, µM (series often up to 114 µM), actives largely listed as inhibitors. O75164. 4.4% of 390,000 active. AlphaScreen JMJD2A-Tudor / H3K4me3 peptide binding; further: nearly all actives have a fitted effect of over 50% in size
BAZ2B inh – blocks human BAZ2B; 4.4% of 360,000 active; Q9UIF8; AlphaScreen BAZ2B-H3K14Ac peptide displacement; Potency, µM (titrated, usually from 114 µM), most hits filed as inhibitors; AID 504333; further: nearly all actives have a fitted effect of over 60% in size
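AlphaScreen displacement: compounds (up to 110uM) incubated 30 min at room temperature with a preformed 50 nM BAZ2B/50 nM biotinylated H3K14Ac peptide complex in PBS pH 7.4 with Tween-20. Donor and acceptor beads at 10 ug/mL final added, 20 min light-protected before reading.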
G9a block – G9a (human) methyltransferase inhibition. Potency, µM (doses to about 102 µM), usual class: inhibitors. Q96KQ7. G9a H3K9 monomethylation, AlphaScreen, 2 h. AID 504332. 8.8% of 350,000 active; further: nearly all actives have a fitted effect of over 75% in size
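Enzyme 20 nM + cpd, 15 min RT; add b-H3K9 pep 500 nM / SAM 20 uM; 2 h RT; anti-H3K9me1 Ab 0.5 ug/mL + SA donor / anti-rabbit acceptor beads 20 ug/mL each, 10 min; AlphaScreen read.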
A number is an active result; 0 = inactive; ? = inconclusive; - = not tested or not shown; [ ] = remark or other dose. Compounds with a hit are over-represented: about 11% of the library has one in this group of screens. The call rests on the fitted dose curve; in most records, active means well fitted inhibition curve with a large enough effect; inconclusive means small, poorly fitted or top-dose-only effect; inactive means no such curve, though single readings can be large or run the other way.

SMILES	L3MBTL1 block	HP1b chromo inh	JMJD2A Tudor inh	BAZ2B inh	G9a block
Cc1cccc(C)c1OCCCn1ccnc1	0	?	25µM	?	-
O=C(O)COc1ccccc1/C=N/n1c(C2CCCCC2)n[nH]c1=S	-	0	25µM	0	8.9µM
Cc1ccc(S(=O)(=O)N2CCOCC2)cc1NC(=O)COC(=O)COc1ccccc1[N+](=O)[O-]	0	0	0	-	-
Cc1nc2sc(C(c3ccco3)N3CCC(C)CC3)c(O)n2n1 (stereo not given)	0	0	0	0	?
COc1ccccc1CNS(=O)(=O)c1cc(C)ccc1OC	0	0	0	0	0
CCOC(=O)C1=C(C)Nc2nc(=S)[nH]n2C1c1ccc(Cl)cc1 (stereo not given)	0	?	16µM	0	1.3µM
COc1ccc(C(=O)Nc2ccc(CN3CCOCC3)cc2)cc1Br	0	0	0	0	0
COc1ccc(/C=N/Nc2nc(-c3ccc(C)cc3)c(NC(C)=O)s2)cc1OC	0	?	0	?	-
Cc1ccc(/C=N/NC(=O)CSc2nc3ccccc3[nH]2)o1	-	0	0	?	44.7µM
CC[C@H](CO)Oc1cc(NCc2ccc(Cl)c(Cl)c2)c2ncn(C(C)C)c2c1	0	0	31.6µM	-	-
C#CCOCCOCCOCCNc1nc(N2CCN(C(=O)[C@H](Cc3cc4ccccc4[nH]3)n3cc([C@@H](N)C(C)CC)nn3)CC2)nc(N2CCN(C(=O)[C@H](Cc3cc4ccccc4[nH]3)n3cc([C@@H](N)Cc4ccc(O)cc4)nn3)CC2)n1 (stereo not given in full)	?	-	-	11µM	0[12.7 µM]
Cc1ccc2cc(CCNC(=O)c3ccco3)c(=O)[nH]c2c1	0[11.4 µM]	0	0	0	?
Cc1nnc(SCc2cc(=O)oc3ccc4ccccc4c23)n1Cc1ccccc1	0	0	0	0	35.5µM
CCC(=O)c1ccccc1OCCN1CCN(CC)CC1	0	?	14µM	35µM	14µM
Cc1c(C(=O)Nc2cccc(-c3nc4ccccc4s3)c2)oc2ccc(F)cc12	-	0	0	0	0
CN1CCN(C(=O)CSc2nc(-c3cccs3)cc(-c3cccs3)c2C#N)CC1	0	0	0	0	39.8µM
CC(=O)Oc1ccc(N2C(=O)C3C(C2=O)C(C(=O)c2ccc(Cl)cc2)N2CCCC32)cc1 (stereo not given)	0	?	45µM	0	0[12.7 µM]
Cc1ccccc1Cn1c2ccccc2c2cnn(CC(=O)NCCc3ccc(Cl)cc3)c(=O)c21	-	0	0	0	0
COc1cccc2cc(C(=O)Nc3ccc(F)cc3)c(=Nc3ccc(C(=O)O)cc3)oc12	-	0	0	0	35.5µM
Nn1cnnc1N/N=C/c1ccc(Cl)c([N+](=O)[O-])c1	0	0	?	0	45µM
c1ccc(Nc2nc(N3CCNCC3)nc(N3CCOCC3)n2)cc1	0	0	0	0	0
CNC(=O)c1c(NC(=O)/C=C/c2ccccc2Cl)sc2c1CCC2	-	0	0	0	0
COc1ccc([C@]23Cc4cc(C#N)ccc4C(O2)c2c(cc(-c4ccccc4)oc2=O)O3)cc1	-	-	-	0[22.9 µM]	-
O=C(NNc1nc2cc3c(cc2s1)OCCO3)c1ccc(F)cc1	0	0	0	0	50.1µM
COCc1nnc(NC(=O)c2ccc(S(=O)(=O)N3CCOCC3)cc2)o1	-	0	31.6µM	17.8µM	-
SMILES	L3MBTL1 block	HP1b chromo inh	JMJD2A Tudor inh	BAZ2B inh	G9a block
Fc1ccccc1/C=N/n1c(C2CCCCC2)n[nH]c1=S	-	0	40µM	0	25µM
CCn1c(SCC(=O)Nc2cc(C)on2)nnc1-c1cccc(C)c1	-	0	0	0	0
COc1ccc(OC)c(-c2nc3c(C#N)c[nH]n3c2NC2CCCCC2)c1	-	0	0	0	0
CCC(=O)NC(c1cc(Cl)c2ccccc2c1O)C(C)C (stereo not given)	0	0	0	0	0[0.501 µM]
CN(C(=O)c1ccc2c(c1)N(Cc1ccc(F)cc1)C(=O)c1ccccc1S2(=O)=O)C1CCCCC1	-	0	0	0	0
Cc1cc(Br)ccc1SCC(=O)OCC(=O)N1CCN(C(=O)c2ccco2)CC1	0	0	0	?	44.7µM
Cc1ccc(CNCCNCCO)s1	0	0	0	0	40µM
Cc1ccc(-n2nnnc2CNC(=O)c2ccc(F)cc2)cc1C	-	0	0	0	0
CCCNC(=O)c1ccccc1NC(=O)c1ccccc1N(C)S(C)(=O)=O	0	0	0	0	?
Cc1ccc(-c2nc(Nc3ccc(N4CCOCC4)cc3)c3ccccc3n2)cc1	0	?	40µM	32µM	-
CCc1cc2c(CN(C)Cc3ccccc3F)cc(=O)oc2cc1O	-	0	0	0	50.1µM
O=C(CCN1CCOCC1)c1ccc(N2CCCCC2)cc1	0	0	0	0	0[0.501 µM]
Cc1ccc(S(=O)(=O)N2CCCc3cc(NS(=O)(=O)c4ccc(C)c(C)c4)ccc32)cc1	-	0	0	0	0
COCc1ccc(C(=O)N2CCCC(Nc3ccc(C(C)C)cc3)C2)o1 (stereo not given)	-	0	0	?	45µM
C=CCN=C1S/C(=C\c2ccc(N(C)C)cc2)C(=O)N1CC=C	0	0	0	0	-
O=C(O)c1ccc(Nc2nc3ccc(Cl)cc3[nH]2)cc1	0	0	?	?	44.7µM
COc1ccccc1N1CCN(Cc2cc(Br)c(O)c3ncccc23)CC1	-	0	40µM	13µM	8.9µM
CN1CCN(CCC(=O)Nc2ccc(Cl)cc2)CC1	-	0	0	0	11µM
CC(C)C[C@@H](CNCC(=O)[C@H](CC(=O)O)NC(=O)c1[nH]cnc1C(=O)N[C@H](CN)CC(C)C)NC(=O)c1nc[nH]c1C(=O)N[C@@H](C)C(=O)O	-	0	?	-	-
CCOc1ccccc1N1CC(C(=O)N2CCc3ccccc3C2)CC1=O (stereo not given)	-	0	28.2µM	0	0[12.7 µM]
COCCNc1nnc(SCC(=O)NNC(=O)c2ccc([N+](=O)[O-])cc2)s1	0	0	0	0	35.5µM
COc1cc(C(=O)Nc2ccncc2)cc(OC)c1OC	0	0	0	0	0
CC1=C(C(=O)OCc2ccccc2)C(c2ccccc2-c2ccccc2)NC(=O)N1CCCCCC(=O)O (stereo not given)	0	0	?	50.1µM	50.1µM
CC(=O)c1ccc(NC(=O)c2nn(C)c3c2COc2ccccc2-3)cc1	-	0	0	?	?
COc1ccc(Nc2nc(N3CCCC3)c3ccccc3n2)cc1	-	?	45µM	?	0[12.7 µM]
SMILES	L3MBTL1 block	HP1b chromo inh	JMJD2A Tudor inh	BAZ2B inh	G9a block
CCCCSc1nc(NCc2ccco2)c2c3c(sc2n1)COC(C)(C)C3	0	0	0	0	50µM
CC(=O)Nc1c2c3c(cccc3n(C)c1=O)C(=O)c1ccccc1-2	0	0	0	0	0
O=S(=O)([O-])CCC[n+]1ccc(Oc2ccccc2)cc1	0	0	0	0	28µM
CC(=O)N1CCc2cc(Br)cc(S(=O)(=O)CCC(=O)N3CCN(c4ccccc4Cl)CC3)c21	-	0	0	0	0
O=C(O)c1ccccc1Sc1ncnc2sc3c(c12)CCC3	0	0	0	0	0
O=C(c1ccco1)N1CCN(CC2CC3C=CC2C3)CC1 (stereo not given)	0	0	1.41µM	50.1µM	?
O=C(O)c1ccc2c(c1)C1C=CCC1C(c1cc3c(cc1Br)OCO3)N2 (stereo not given)	0	0	0	0	0
COc1ccc(CNC(=O)Cn2ncc3c4ccccc4n(Cc4cccc(Cl)c4)c3c2=O)cc1	-	0	0	0	0

Bioassay records as filed in PubChem BioAssay.
